{"source": "paper PMC7819943", "about": "“Rice protein-binding microarrays: a tool to detect cis-acting elements near promoter regions in rice”", "note": "The full ranking holds about 39,000 sequences; the median of “fluorescence intensity (a.u.)” is about 4,300, and the highest 2% start at about 39,000. The sample holds the highest values, similar sequences and a random draw of the others, so the mix is not that of the screen."}
{"target": "T1, OsSMF1 (Oryza sativa, UniProt Q6ZLB0 1-436)", "T1 sequence": "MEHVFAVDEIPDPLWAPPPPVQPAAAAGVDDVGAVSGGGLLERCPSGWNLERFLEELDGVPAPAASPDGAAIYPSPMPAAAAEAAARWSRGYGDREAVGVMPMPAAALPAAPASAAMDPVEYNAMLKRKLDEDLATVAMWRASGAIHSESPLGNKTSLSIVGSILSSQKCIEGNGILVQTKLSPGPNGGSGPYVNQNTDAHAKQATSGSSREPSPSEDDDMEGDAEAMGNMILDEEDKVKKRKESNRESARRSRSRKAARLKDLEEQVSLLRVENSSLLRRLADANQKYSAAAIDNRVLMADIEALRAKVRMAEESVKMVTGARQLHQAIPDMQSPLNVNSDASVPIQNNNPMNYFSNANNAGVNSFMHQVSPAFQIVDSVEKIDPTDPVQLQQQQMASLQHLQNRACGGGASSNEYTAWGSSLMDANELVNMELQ", "assay": "protein-binding microarray (RPBM); PBS, 2% BSA, 51.3 ng/ul salmon testes DNA, 50 uM zinc acetate, 200 nM TF, 25 C, 1 h; high values mean tight binding", "conditions": "protein: recombinant; tags: N-terminal polyhistidine and DsRed monomer fusion (pET32a); chain copies: 2; label: CyDye5-dUTP incorporated in the synthesized complementary strand; 3' TTTTT single-stranded linker to array surface; dsDNA, one strand shown", "how_it_was_run": "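Using Ni–NTA, transcription factors fused N-terminally to polyhistidine and DsRed were purified after expression in E. coli BL21-CodonPlus. These were incubated at 200 nM with a blocked, double-stranded custom Agilent array for 1 h at 25 °C in a buffer containing 50 µM zinc acetate, and the array was washed. The binding signal is per-feature fluorescence intensity (arbitrary units) on an Axon 4000B scanner.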"}
{"sequence": "TTCTTTGGTGGGTGCCACGTAGGAGAAACCCAGCAGGAGTCGGAGTCACCTAGTGCAG", "binding signal": "12000 fluorescence intensity (a.u.)"}
{"sequence": "GCATGCAGGGCATGGCGAGACGGTGACGTGCTCCAAGGCGCGGAGTCACCTAGTGCAG", "binding signal": "4760 fluorescence intensity (a.u.)"}
{"sequence": "AGATTAGGTTGCTGTAGCCATGACTGTGAGTTGTGACTAGCGGAGTCACCTAGTGCAG", "binding signal": "4030 fluorescence intensity (a.u.)"}
{"sequence": "CAAATGTCGATTTGGTTGTGGACATGTCAATGCCGATCAACGGAGTCACCTAGTGCAG", "binding signal": "50200 fluorescence intensity (a.u.)"}
{"sequence": "GTAGCTGTTAAGTTCCATCTCGTCAGCAGCTGCCTGCAGACGGAGTCACCTAGTGCAG", "binding signal": "3210 fluorescence intensity (a.u.)"}
{"sequence": "GTTGCCTTCGTGTCCAGTGGATAGATAAGGATAGGATTTTCGGAGTCACCTAGTGCAG", "binding signal": "65500 fluorescence intensity (a.u.)"}
{"sequence": "ATGTTTAATCAACCTCTAAATCAATAAGATTAGTCATGTACGGAGTCACCTAGTGCAG", "binding signal": "3950 fluorescence intensity (a.u.)"}
{"sequence": "TAAATGTTCGTGTGGCATGCCACATCAGCACCACGTAGGACGGAGTCACCTAGTGCAG", "binding signal": "21400 fluorescence intensity (a.u.)"}
{"sequence": "GCCGAGAAGGCATCAACGGCACTGGCGAGGCCCTCTCAGCCGGAGTCACCTAGTGCAG", "binding signal": "39600 fluorescence intensity (a.u.)"}
{"sequence": "CATCTCCATTCTTTCATCCTCATCTCTAATGGAGAATTTCCGGAGTCACCTAGTGCAG", "binding signal": "3920 fluorescence intensity (a.u.)"}
{"sequence": "AGAGCAGATCCCCTGTCACGCCGACGCCGCCGCCGCCACCCGGAGTCACCTAGTGCAG", "binding signal": "5410 fluorescence intensity (a.u.)"}
{"sequence": "TGTTTGTAAAGTAGAGCGTGCATGTGTGCGTTCTTAAGGTCGGAGTCACCTAGTGCAG", "binding signal": "3590 fluorescence intensity (a.u.)"}
{"sequence": "ATCGTGTGACGACGTCTCGTCTCGTCTCCCTCTCCCGACCCGGAGTCACCTAGTGCAG", "binding signal": "3260 fluorescence intensity (a.u.)"}
{"sequence": "GGGCTGGGGAAAATGATCGACTACTTTTAACCATTTCAGTCGGAGTCACCTAGTGCAG", "binding signal": "3420 fluorescence intensity (a.u.)"}
{"sequence": "TGACAGCCACAAGTATGATGTGATAAAGTGTGGCTATAAACGGAGTCACCTAGTGCAG", "binding signal": "65500 fluorescence intensity (a.u.)"}
{"sequence": "TGCATCACACGTACACATCTATCCATCGATCCAGTCCGCCCGGAGTCACCTAGTGCAG", "binding signal": "4610 fluorescence intensity (a.u.)"}
{"sequence": "CCGTCTTTTCTTTCTTCACGCCAGCGTCGCCGTGGTCAAGCGGAGTCACCTAGTGCAG", "binding signal": "3650 fluorescence intensity (a.u.)"}
{"sequence": "TGCGCCGCCGCCGCCGCCGCCGCTGCGGCGTGCATCCGCCCGGAGTCACCTAGTGCAG", "binding signal": "37400 fluorescence intensity (a.u.)"}
{"sequence": "CTGTCCATTGATCTGTCCCTGGCAGCGACGTGACGTCCCACGGAGTCACCTAGTGCAG", "binding signal": "4890 fluorescence intensity (a.u.)"}
{"sequence": "ATTGAAAATTTTGTTTGAGTGCACATCGTGTGCATTTTATCGGAGTCACCTAGTGCAG", "binding signal": "8920 fluorescence intensity (a.u.)"}
{"sequence": "AATGCTAAGGGACAACGTCAGCGGGTTAGTGCAAGGTAAGCGGAGTCACCTAGTGCAG", "binding signal": "6630 fluorescence intensity (a.u.)"}
{"sequence": "GTGCGCGCGGTGCTTAGGCAGACGCGGCCCAGATCGGCGCCGGAGTCACCTAGTGCAG", "binding signal": "40500 fluorescence intensity (a.u.)"}
{"sequence": "AGGTTCGCAGTTCCACGCATCCCACCATCACCACACCACGCGGAGTCACCTAGTGCAG", "binding signal": "5160 fluorescence intensity (a.u.)"}
{"sequence": "TCTGTAGTAGTCATCATCACCTAGGTGCCTACCCTTTTGACGGAGTCACCTAGTGCAG", "binding signal": "3280 fluorescence intensity (a.u.)"}
{"sequence": "GCCAGCTGCCACGTGGGACAAAATCGGGGTCAAAACCACCCGGAGTCACCTAGTGCAG", "binding signal": "12700 fluorescence intensity (a.u.)"}
{"sequence": "GCCAACGAGGTCGCGTTCGACAAGGTGAAGGACGCCGGCGCGGAGTCACCTAGTGCAG", "binding signal": "39600 fluorescence intensity (a.u.)"}
{"sequence": "TATAATTGCTACGTAAGCGCCACGTCAATGCCATGTCAGACGGAGTCACCTAGTGCAG", "binding signal": "15700 fluorescence intensity (a.u.)"}
{"sequence": "ACGTGCTCAGTCATCATCCTCATGGCCGTTCCTTGCCGAACGGAGTCACCTAGTGCAG", "binding signal": "6930 fluorescence intensity (a.u.)"}
{"sequence": "AACCTCAATGTTCCACGTCATCATTAATTTACAGCCGTTGCGGAGTCACCTAGTGCAG", "binding signal": "39400 fluorescence intensity (a.u.)"}
{"sequence": "ATAATGCATTTAGTATTGCCACCCTGTACTAATAGATGTTCGGAGTCACCTAGTGCAG", "binding signal": "3810 fluorescence intensity (a.u.)"}
{"sequence": "GCCATTGATGACAAAGACAACCTGGAAGATTACTGTTGCACGGAGTCACCTAGTGCAG", "binding signal": "64300 fluorescence intensity (a.u.)"}
{"sequence": "GTCACCTAAGTGCCATGTCAACGCCACGTGGAAAGAAGACCGGAGTCACCTAGTGCAG", "binding signal": "25100 fluorescence intensity (a.u.)"}
{"sequence": "CAGAAAACAATAGTTATATTTAAGATGGGACGAATGGAGTCGGAGTCACCTAGTGCAG", "binding signal": "53100 fluorescence intensity (a.u.)"}
{"sequence": "GAGAGATCGTACACGAGTCATTTCAACTCGGACAATTTGCCGGAGTCACCTAGTGCAG", "binding signal": "3180 fluorescence intensity (a.u.)"}
{"sequence": "GAGCCTTACCGGCTCAGACTTGGCATGACGTGGACGTACACGGAGTCACCTAGTGCAG", "binding signal": "22500 fluorescence intensity (a.u.)"}
{"sequence": "TGCTTCCCCTGTTCTGATCACCTGCGCACACGGGTGCTCACGGAGTCACCTAGTGCAG", "binding signal": "49200 fluorescence intensity (a.u.)"}
{"sequence": "CGCTCGACTTCTCTTCTCTCATACACGTGTCATTAAATTTCGGAGTCACCTAGTGCAG", "binding signal": "8480 fluorescence intensity (a.u.)"}
{"sequence": "TAGTTTCACTTATTATTTATTTCAGTAAAAGAAAGTTTCCCGGAGTCACCTAGTGCAG", "binding signal": "3690 fluorescence intensity (a.u.)"}
{"sequence": "AATGTAGGCACCATACCATGACTGTTTTCACACATTGTACCGGAGTCACCTAGTGCAG", "binding signal": "3580 fluorescence intensity (a.u.)"}
{"sequence": "TTGGATGACACAACAACATGTAAGGTTAGAAACGATATGTCGGAGTCACCTAGTGCAG", "binding signal": "3990 fluorescence intensity (a.u.)"}
{"sequence": "AAGGTGATAGGGTCTCAAGTACGTCATTATGAATGTAAATCGGAGTCACCTAGTGCAG", "binding signal": "3910 fluorescence intensity (a.u.)"}
{"sequence": "CCGGGCTACCATCGCGGCGACGAAACGTGCATCATCATCCCGGAGTCACCTAGTGCAG", "binding signal": "3850 fluorescence intensity (a.u.)"}
